{"source": "PubChem BioAssay (Tox21)", "note": "Inconclusive results are not listed. A call without a number means that no potency is given here. The source made the active and inactive calls. Calls follow the shape of the dose curve; as a rule, active = well fitted cell-killing curve with a large enough effect in the repeat runs; inconclusive = weak or mixed curves, or effect the other way; inactive = flat fitted curve, though single readings scatter.", "data": [{"experiment": "cAMP Responsive Elements (CRE) small molecule antagonists, cell-based qHTS assay: qHTS cell viability counter screen (AID 2060913); also: nearly all actives have a fitted effect of over 40% in size", "settings": "CRE-bla HEK293T viability, CellTiter-Glo luminescence, 5 h; series mostly up to 92.4 µM", "procedure,_shortened": "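Cytotoxicity read in the same wells as the CRE-bla HEK293T antagonist assay: after 3 h compound with 0.25 uM NKH477 final and 2 h beta-lactamase substrate, CellTiter-Glo luminescence measured.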", "values": [{"smiles": "C=C(C)CC(C)(C)C", "Potency": "inactive"}, {"smiles": "CCC(=O)O[C@]1(C(=O)SCF)[C@H](C)C[C@H]2[C@@H]3C[C@H](F)C4=CC(=O)C=C[C@]4(C)[C@@]3(F)[C@@H](O)C[C@@]21C", "Potency": "inactive"}, {"smiles": "CC(=O)OC1CC(C)OC(C)O1", "note": "(stereo not given)", "Potency": "inactive"}, {"smiles": "CN(C)CCOC(c1ccccc1)c1ccccc1", "Potency": "inactive"}, {"smiles": "CCCCCCC(CCCCCCCCCCC(=O)OCC(COC(C)=O)OC(C)=O)OC(C)=O", "note": "(stereo not given)", "Potency": "inactive"}, {"smiles": "C/C=C(\\C)C(=O)OCCC(C)CCC=C(C)C", "note": "(stereo not given)", "Potency": "inactive"}, {"smiles": "NC(CO)C(=O)NNCc1ccc(O)c(O)c1O", "note": "(stereo not given)", "Potency": "inactive"}, {"smiles": "CC(=O)Oc1cc2c(s1)CCN(C(C(=O)C1CC1)c1ccccc1F)C2", "note": "(stereo not given)", "Potency": "inactive"}, {"smiles": "CCc1ccc(C=O)cc1", "Potency": "inactive"}, {"smiles": "CN(C)C(=O)Nc1ccccc1", "Potency": "inactive"}, {"smiles": "C=CCOC(=O)/C=C\\C(=O)OCC=C", "Potency": "inactive"}, {"smiles": "O=c1c(O)c(-c2ccc(O)cc2O)oc2cc(O)cc(O)c12", "Potency": "inactive"}, {"smiles": "O=C(/C=C/c1ccc([N+](=O)[O-])cc1)c1ccccc1", "Potency": "inactive"}, {"smiles": "O=[N+]([O-])c1ccc2nc[nH]c2c1", "Potency": "inactive"}, {"smiles": "Cc1cccc2ccccc12", "Potency": "inactive"}, {"smiles": "O=C(O)CCCC(=O)O", "Potency": "inactive"}, {"smiles": "Nc1c(N=Nc2ccc(-c3ccc(N=Nc4cc(S(=O)(=O)O)c5ccccc5c4N)cc3)cc2)cc(S(=O)(=O)O)c2ccccc12", "Potency": "inactive"}, {"smiles": "CCCNC(=O)NS(=O)(=O)c1ccc(Cl)cc1", "Potency": "inactive"}, {"smiles": "CC(C)C[C@H]1C(=O)N2CCC[C@H]2[C@]2(O)O[C@](NC(=O)[C@@H]3C=C4c5cccc6[nH]c(Br)c(c56)C[C@H]4N(C)C3)(C(C)C)C(=O)N12", "Potency": "inactive"}, {"smiles": "NS(=O)(=O)c1ccccc1Cl", "Potency": "inactive"}, {"smiles": "COc1cc(/C=C/c2ccccc2)oc(=O)c1", "Potency": "inactive"}, {"smiles": "CO[C@@H]1COCC[C@@H]1N[C@@H]1CC[C@@](C(=O)N2CCc3ncc(C(F)(F)F)cc3C2)(C(C)C)C1", "Potency": "inactive"}, {"smiles": "O=C1c2ccccc2CCc2ccccc21", "Potency": "inactive"}, {"smiles": "O=c1c(-c2ccc(O)cc2)coc2cc(O)cc(O)c12", "Potency": "inactive"}, {"smiles": "CCCCC(CC)COC(=O)c1ccc(C(=O)OCC(CC)CCCC)cc1", "note": "(stereo not given)", "Potency": "inactive"}, {"smiles": "O=S(=O)(O)CCCN1CCOCC1", "Potency": "inactive"}, {"smiles": "CC(C)(C)NCC(O)COc1ccccc1OCC1CCCO1", "note": "(stereo not given)", "Potency": "inactive"}, {"smiles": "CCCCCCCC/C=C\\CCCCCCCCO", "Potency": "inactive"}, {"smiles": "CCCCOC(=O)CCCCCCCC(=O)OCCCC", "Potency": "inactive"}, {"smiles": "O=C(/C=C/c1ccc(O)c(O)c1)O[C@@H]1C[C@@](OC(=O)/C=C/c2ccc(O)c(O)c2)(C(=O)O)C[C@@H](O)[C@@H]1O", "Potency": "inactive"}, {"smiles": "CN(CCOc1ccc(CC2SC(=O)NC2=O)cc1)c1ccccn1", "note": "(stereo not given)", "Potency": "inactive"}, {"smiles": "COCC(C)OC(C)=O", "note": "(stereo not given)", "Potency": "inactive"}, {"smiles": "O=S(=O)(O)c1ccc(N=Nc2c(O)ccc3cc(S(=O)(=O)O)ccc23)cc1", "Potency": "inactive"}, {"smiles": "O=C1OC2(c3ccc(O)cc3Oc3cc(O)ccc32)c2ccc(N=C=S)cc21", "Potency": "inactive"}, {"smiles": "OC(CCN1CCCCC1)(c1ccccc1)c1ccccc1", "Potency": "inactive"}, {"smiles": "O=C(c1ccc(O)cc1O)c1ccc(O)cc1O", "Potency": "inactive"}, {"smiles": "CC(C)OC(=O)OCOP(=O)(CO[C@H](C)Cn1cnc2c(N)ncnc21)OCOC(=O)OC(C)C", "Potency": "inactive"}, {"smiles": "COc1cc2c(N3CCN(C(=O)Nc4ccc(OC(C)C)cc4)CC3)ncnc2cc1OCCCN1CCCCC1", "Potency": "inactive"}, {"smiles": "CCCCCCCCCCC(CO)CCCCCCCC", "note": "(stereo not given)", "Potency": "inactive"}, {"smiles": "CCCCc1ccc2nc(NC(=O)OC)[nH]c2c1", "Potency": "inactive"}]}, {"experiment": "cAMP Responsive Elements (CRE) small molecule agonists, cell-based qHTS assay: qHTS cell viability counter screen (AID 2060914); also: nearly all actives have a fitted effect of over 50% in size", "settings": "CRE-bla HEK293T viability, CellTiter-Glo luminescence, 5 h; series mostly up to 92.4 µM", "procedure,_shortened": "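Luminescence read-out (CellTiter-Glo, 30 min RT) of ATP-based viability in CRE-bla HEK 293T cells, run in the same wells as the β-lactamase reporter assay after 3 h compound treatment at 37 °C.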", "values": [{"smiles": "C=C(C)CC(C)(C)C", "Potency": "inactive"}, {"smiles": "CCC(=O)O[C@]1(C(=O)SCF)[C@H](C)C[C@H]2[C@@H]3C[C@H](F)C4=CC(=O)C=C[C@]4(C)[C@@]3(F)[C@@H](O)C[C@@]21C", "Potency": "inactive"}, {"smiles": "CC(=O)OC1CC(C)OC(C)O1", "note": "(stereo not given)", "Potency": "inactive"}, {"smiles": "CN(C)CCOC(c1ccccc1)c1ccccc1", "Potency": "inactive"}, {"smiles": "CCCCCCC(CCCCCCCCCCC(=O)OCC(COC(C)=O)OC(C)=O)OC(C)=O", "note": "(stereo not given)", "Potency": "inactive"}, {"smiles": "C/C=C(\\C)C(=O)OCCC(C)CCC=C(C)C", "note": "(stereo not given)", "Potency": "inactive"}, {"smiles": "NC(CO)C(=O)NNCc1ccc(O)c(O)c1O", "note": "(stereo not given)", "Potency": "inactive"}, {"smiles": "CC(=O)Oc1cc2c(s1)CCN(C(C(=O)C1CC1)c1ccccc1F)C2", "note": "(stereo not given)", "Potency": "inactive"}, {"smiles": "CCc1ccc(C=O)cc1", "Potency": "inactive"}, {"smiles": "CN(C)C(=O)Nc1ccccc1", "Potency": "inactive"}, {"smiles": "C=CCOC(=O)/C=C\\C(=O)OCC=C", "Potency": "inactive"}, {"smiles": "O=c1c(O)c(-c2ccc(O)cc2O)oc2cc(O)cc(O)c12", "Potency": "inactive"}, {"smiles": "O=C(/C=C/c1ccc([N+](=O)[O-])cc1)c1ccccc1", "Potency": "inactive"}, {"smiles": "O=[N+]([O-])c1ccc2nc[nH]c2c1", "Potency": "inactive"}, {"smiles": "Cc1cccc2ccccc12", "Potency": "inactive"}, {"smiles": "O=C(O)CCCC(=O)O", "Potency": "inactive"}, {"smiles": "Nc1c(N=Nc2ccc(-c3ccc(N=Nc4cc(S(=O)(=O)O)c5ccccc5c4N)cc3)cc2)cc(S(=O)(=O)O)c2ccccc12", "Potency": "inactive"}, {"smiles": "CCCNC(=O)NS(=O)(=O)c1ccc(Cl)cc1", "Potency": "inactive"}, {"smiles": "CC(C)C[C@H]1C(=O)N2CCC[C@H]2[C@]2(O)O[C@](NC(=O)[C@@H]3C=C4c5cccc6[nH]c(Br)c(c56)C[C@H]4N(C)C3)(C(C)C)C(=O)N12", "Potency": "inactive"}, {"smiles": "NS(=O)(=O)c1ccccc1Cl", "Potency": "inactive"}, {"smiles": "COc1cc(/C=C/c2ccccc2)oc(=O)c1", "Potency": "inactive"}, {"smiles": "CO[C@@H]1COCC[C@@H]1N[C@@H]1CC[C@@](C(=O)N2CCc3ncc(C(F)(F)F)cc3C2)(C(C)C)C1", "Potency": "inactive"}, {"smiles": "O=C1c2ccccc2CCc2ccccc21", "Potency": "inactive"}, {"smiles": "O=c1c(-c2ccc(O)cc2)coc2cc(O)cc(O)c12", "Potency": "inactive"}, {"smiles": "CCCCC(CC)COC(=O)c1ccc(C(=O)OCC(CC)CCCC)cc1", "note": "(stereo not given)", "Potency": "inactive"}, {"smiles": "O=S(=O)(O)CCCN1CCOCC1", "Potency": "inactive"}, {"smiles": "CC(C)(C)NCC(O)COc1ccccc1OCC1CCCO1", "note": "(stereo not given)", "Potency": "inactive"}, {"smiles": "CCCCCCCC/C=C\\CCCCCCCCO", "Potency": "inactive"}, {"smiles": "CCCCOC(=O)CCCCCCCC(=O)OCCCC", "Potency": "inactive"}, {"smiles": "O=C(/C=C/c1ccc(O)c(O)c1)O[C@@H]1C[C@@](OC(=O)/C=C/c2ccc(O)c(O)c2)(C(=O)O)C[C@@H](O)[C@@H]1O", "Potency": "inactive"}, {"smiles": "CN(CCOc1ccc(CC2SC(=O)NC2=O)cc1)c1ccccn1", "note": "(stereo not given)", "Potency": "inactive"}, {"smiles": "COCC(C)OC(C)=O", "note": "(stereo not given)", "Potency": "inactive"}, {"smiles": "O=S(=O)(O)c1ccc(N=Nc2c(O)ccc3cc(S(=O)(=O)O)ccc23)cc1", "Potency": "inactive"}, {"smiles": "O=C1OC2(c3ccc(O)cc3Oc3cc(O)ccc32)c2ccc(N=C=S)cc21", "Potency": "inactive"}, {"smiles": "OC(CCN1CCCCC1)(c1ccccc1)c1ccccc1", "Potency": "inactive"}, {"smiles": "O=C(c1ccc(O)cc1O)c1ccc(O)cc1O", "Potency": "inactive"}, {"smiles": "CC(C)OC(=O)OCOP(=O)(CO[C@H](C)Cn1cnc2c(N)ncnc21)OCOC(=O)OC(C)C", "Potency": "inactive"}, {"smiles": "COc1cc2c(N3CCN(C(=O)Nc4ccc(OC(C)C)cc4)CC3)ncnc2cc1OCCCN1CCCCC1", "Potency": "inactive"}, {"smiles": "CCCCCCCCCCC(CO)CCCCCCCC", "note": "(stereo not given)", "Potency": "inactive"}, {"smiles": "CCCCc1ccc2nc(NC(=O)OC)[nH]c2c1", "Potency": "inactive"}]}]}
